Inconclusive results are not listed. Activity calls are given as the source filed them.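 Rule for the calls, unless noted: active = aptamer binding inhibition above 30%, about 3 SD of noise from non-fluorescent compounds; inactive = inhibition at or below 30%.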
Key:
[1] = rapamycin-like changes in RPL19A-GFP expression – cell-based, S. cerevisiae, multiplex flow cytometry, primary screen (AID 1862; in the data active = percent of DMSO control GFP below about 86%;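 note: lower values mimic rapamycin by blocking the RPL19A rise seen in DMSO cells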); conditions: S. cerevisiae RPL19A-GFP strain, flow cytometry fluorescence, 3 h; at 10 µM; stronger effect = lower value
[2] = TOR pathway GLN3 branch reporter MEP2-GFP changes – S. cerevisiae, multiplex flow cytometry, primary screen (AID 1867;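 active = GFP response, as percent of the DMSO control, above the screen-wide mean plus 3 SD, about 139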;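 note: median GFP channel fluorescence of barcode-gated MEP2-GFP cells measured by flow cytometry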); conditions: S. cerevisiae MEP2-GFP strain, 3 h, at 10 µM, stronger effect = higher value, 100% means same as DMSO wells
[3] = TOR pathway RTG branch CIT2 reporter changes – S. cerevisiae, GFP fusion, multiplex flow cytometry, primary screen (AID 1870;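 active = percent response above a set limit, the screen-wide mean plus 3 SD, cut at about 130% in these data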;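 note: barcoded CIT2-GFP strain pooled with four other GFP strains with rapamycin as positive control; median GFP fluorescence per well over plate mean of DMSO wells so 100% = DMSO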); conditions: S. cerevisiae CIT2-GFP expression, 3 h, at 10 µM, stronger effect = higher value
[4] = TOR pathway LAP4-GFP level changes – S. cerevisiae, multiplex flow cytometry, primary screen (AID 1873;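 active = GFP signal, as percent of the solvent control, above the screen mean plus 3 SD, about 149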); conditions: S. cerevisiae LAP4-GFP expression, 3 h, at 10 µM, stronger effect = higher value
[5] = yeast AGP1-GFP level changes, GLN3 branch – cell-based, multiplex flow cytometry, S. cerevisiae, primary screen (AID 1887;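 active = GFP signal above the screen-wide mean plus 3 SD, that is over about 124.5% of the solvent control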;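 note: AGP1-GFP fusion strain of S. cerevisiae within a five-strain barcoded multiplex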); conditions: 3 h, at 10 µM, stronger effect = higher value
[6] = reduced mouse 2C T cell binding to pMHC/ICAM-1 vesicles – MLPCN validation set, flow cytometry, LFA-1/ICAM-1 modulator project, pilot screen (AID 2523;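 active = response below a set limit, under 55% cells CD8-positive and vesicle-bound, and CD8 cells' 90th-percentile brightness under 279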;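 for vesicle binding response: mean PE anti-B7-1 fluorescence of CD8+ cells relative to row control; 100% = QL9-loaded vesicles with DMSO vehicle in the same plate row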); conditions: 2C mouse CD8+ T cells, at 7 µM, stronger effect = lower value; double positive events: measured here: CD8+/vesicle+ event percentage
[7] = biological target: Integrin beta-1 (Homo sapiens) + Integrin alpha-4 (Homo sapiens) (UniProt P13612+P05556); assay: alpha4beta1 integrin LIBS antibody binding reduction – U937 cells, HUTS-21 mAb, flow cytometry, validation set, VLA-4 allosteric modulator project, pilot screen (AID 2674;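 active = inhibition above 50%, about 3 SD of the validation set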;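 note: antibody binding induced by the VLA-4 ligand LDV present at three times its Kd; 0% = LDV ligand with antibody and no compound and 100% = antibody without LDV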); conditions: HUTS-21 LIBS mAb binding, at 6.7 µM, stronger effect = higher value, binding induced by LDV ligand
Sequence of Integrin beta-1 (Homo sapiens) + Integrin alpha-4 (Homo sapiens) (P05556 whole entry, looked up): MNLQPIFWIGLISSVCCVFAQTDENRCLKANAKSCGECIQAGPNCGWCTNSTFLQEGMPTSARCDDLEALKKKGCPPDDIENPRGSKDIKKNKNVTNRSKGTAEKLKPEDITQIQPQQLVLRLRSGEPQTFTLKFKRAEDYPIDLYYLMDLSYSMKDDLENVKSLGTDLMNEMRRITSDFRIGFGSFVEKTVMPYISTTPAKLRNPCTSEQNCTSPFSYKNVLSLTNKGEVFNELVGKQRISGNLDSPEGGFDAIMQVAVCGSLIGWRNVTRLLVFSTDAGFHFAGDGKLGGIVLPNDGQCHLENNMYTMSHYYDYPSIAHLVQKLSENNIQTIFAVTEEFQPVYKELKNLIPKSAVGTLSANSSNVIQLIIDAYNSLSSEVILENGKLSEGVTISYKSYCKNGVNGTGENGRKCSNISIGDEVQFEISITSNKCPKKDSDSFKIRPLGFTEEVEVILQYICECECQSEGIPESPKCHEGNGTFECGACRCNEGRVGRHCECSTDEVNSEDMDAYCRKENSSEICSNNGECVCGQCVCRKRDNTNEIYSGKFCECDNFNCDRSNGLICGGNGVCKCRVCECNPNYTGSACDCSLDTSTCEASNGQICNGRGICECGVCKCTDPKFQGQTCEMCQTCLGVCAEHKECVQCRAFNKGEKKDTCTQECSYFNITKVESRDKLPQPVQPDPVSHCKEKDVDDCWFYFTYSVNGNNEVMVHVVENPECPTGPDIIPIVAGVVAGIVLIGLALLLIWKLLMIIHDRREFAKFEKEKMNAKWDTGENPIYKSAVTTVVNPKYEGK
Sequence of Integrin beta-1 (Homo sapiens) + Integrin alpha-4 (Homo sapiens) (P13612 whole entry, looked up): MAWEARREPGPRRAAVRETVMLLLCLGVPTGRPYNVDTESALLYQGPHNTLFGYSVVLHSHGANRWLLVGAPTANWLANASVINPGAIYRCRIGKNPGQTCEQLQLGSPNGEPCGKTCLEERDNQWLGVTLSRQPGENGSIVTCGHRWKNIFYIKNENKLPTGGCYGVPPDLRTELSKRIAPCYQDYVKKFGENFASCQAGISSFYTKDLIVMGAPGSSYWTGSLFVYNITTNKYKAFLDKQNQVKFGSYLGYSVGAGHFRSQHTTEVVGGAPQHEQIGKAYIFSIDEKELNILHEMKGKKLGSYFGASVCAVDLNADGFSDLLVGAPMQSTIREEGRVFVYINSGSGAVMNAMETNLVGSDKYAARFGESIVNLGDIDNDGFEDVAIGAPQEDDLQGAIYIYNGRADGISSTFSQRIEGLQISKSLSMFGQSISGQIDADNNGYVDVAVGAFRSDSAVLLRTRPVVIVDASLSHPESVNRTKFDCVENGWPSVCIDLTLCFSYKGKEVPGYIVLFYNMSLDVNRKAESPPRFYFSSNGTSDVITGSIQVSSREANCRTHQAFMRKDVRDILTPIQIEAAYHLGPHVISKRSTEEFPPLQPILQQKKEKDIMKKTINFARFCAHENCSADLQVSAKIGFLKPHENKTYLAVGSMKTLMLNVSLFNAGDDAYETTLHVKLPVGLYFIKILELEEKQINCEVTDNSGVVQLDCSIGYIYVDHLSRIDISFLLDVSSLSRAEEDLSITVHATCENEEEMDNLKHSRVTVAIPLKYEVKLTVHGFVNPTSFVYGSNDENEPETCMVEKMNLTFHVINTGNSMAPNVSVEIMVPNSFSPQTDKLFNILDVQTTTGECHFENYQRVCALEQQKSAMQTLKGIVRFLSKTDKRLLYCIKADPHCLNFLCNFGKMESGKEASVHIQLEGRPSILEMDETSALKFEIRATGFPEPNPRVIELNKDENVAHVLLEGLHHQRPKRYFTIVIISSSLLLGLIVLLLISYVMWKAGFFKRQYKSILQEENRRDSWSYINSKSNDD

[8] = calorie-restriction mimetic ROS inhibitors, yeast – validation compound set, pilot screen (AID 2706;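 active = superoxide response below 65% of plate, a cut near 3 SD across the whole screen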;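 note: yeast exposed to compound for one week at 30 degrees C before staining; 100% = mean of all compound wells on the same plate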); conditions: S. cerevisiae aging, superoxide DHE fluorescence; at 10 µM; stronger effect = lower value
[9] = biological target: Beta-adrenergic receptor kinase 1 (Homo sapiens) (UniProt P25098); assay: GRK2 binders displacing RNA aptamer, biochemical, validation, human GRK2, bead flow cytometry (AID 488806); conditions: bead-bound GRK2, FAM-aptamer displacement, at 10 µM, stronger effect = higher value
Sequence of Beta-adrenergic receptor kinase 1 (Homo sapiens) (P25098 whole entry, looked up): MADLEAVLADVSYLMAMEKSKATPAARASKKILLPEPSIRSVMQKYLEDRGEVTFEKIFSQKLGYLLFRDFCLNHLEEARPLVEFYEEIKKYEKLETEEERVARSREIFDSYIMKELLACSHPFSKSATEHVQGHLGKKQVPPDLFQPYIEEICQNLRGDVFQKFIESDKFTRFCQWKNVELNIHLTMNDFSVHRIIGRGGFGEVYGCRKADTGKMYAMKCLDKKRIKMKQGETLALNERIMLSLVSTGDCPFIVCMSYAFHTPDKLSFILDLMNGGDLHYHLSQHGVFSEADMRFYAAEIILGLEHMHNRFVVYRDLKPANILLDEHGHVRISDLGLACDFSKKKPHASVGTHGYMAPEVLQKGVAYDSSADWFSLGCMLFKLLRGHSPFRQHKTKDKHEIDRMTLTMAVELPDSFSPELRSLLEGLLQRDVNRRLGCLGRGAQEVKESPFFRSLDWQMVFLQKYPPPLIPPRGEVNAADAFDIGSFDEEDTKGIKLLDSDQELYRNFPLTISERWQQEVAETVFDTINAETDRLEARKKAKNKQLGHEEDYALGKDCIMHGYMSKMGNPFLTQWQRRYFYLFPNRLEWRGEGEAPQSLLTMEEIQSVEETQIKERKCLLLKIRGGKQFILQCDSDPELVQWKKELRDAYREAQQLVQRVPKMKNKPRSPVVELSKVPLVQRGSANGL

[10] = biological target: Beta-2 adrenergic receptor (Homo sapiens) (UniProt P07550); assay: agonist-induced loss of surface beta2AR – cell-based, FAP fluorogen, flow cytometry, validation set, pilot screen (AID 504459;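 active = percent response above 42, roughly 3 SD of non-fluorescent test compounds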;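 note: agonist-driven loss of surface beta2AR via internalization measured by FAP dye flow cytometry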); conditions: Am2.2-beta2AR cells, at 10 µM, stronger effect = higher value
Sequence of Beta-2 adrenergic receptor (Homo sapiens) (P07550 whole entry, looked up): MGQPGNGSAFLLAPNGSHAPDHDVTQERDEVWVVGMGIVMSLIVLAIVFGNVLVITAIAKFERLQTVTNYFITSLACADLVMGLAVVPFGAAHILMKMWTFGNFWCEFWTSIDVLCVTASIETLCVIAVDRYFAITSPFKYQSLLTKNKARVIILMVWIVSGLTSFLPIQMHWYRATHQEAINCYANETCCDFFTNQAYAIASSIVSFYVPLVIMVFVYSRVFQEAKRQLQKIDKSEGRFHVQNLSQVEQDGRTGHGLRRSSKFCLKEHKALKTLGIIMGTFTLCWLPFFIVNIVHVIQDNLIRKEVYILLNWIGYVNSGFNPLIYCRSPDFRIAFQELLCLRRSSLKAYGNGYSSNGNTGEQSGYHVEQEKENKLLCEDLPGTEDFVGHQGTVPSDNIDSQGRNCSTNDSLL

[11] = biological target: AP-2 complex subunit beta (Homo sapiens) (UniProt P63010); assay: beta-arrestin/AP2 interaction blockers – biochemical, validation set, GST-AP2 beads, flow cytometry, pilot screen (AID 504541;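 active = inhibition above 54%, about 3 SD of non-fluorescent compounds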;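 note: AP2 carries R879A mutation and is captured from E. coli lysate; bead-bound FITC arrestin peptide fluorescence measuring arrestin peptide binding to AP2; 0% = DMSO wells and 100% = excess unlabeled arrestin peptide control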); conditions: FITC arrestin peptide, at 10 µM, stronger effect = higher value, AP2 beta2 appendage fragment, R879A mutant
Sequence of AP-2 complex subunit beta (Homo sapiens) (P63010 whole entry, looked up, the tested form may be a part, one chain of several): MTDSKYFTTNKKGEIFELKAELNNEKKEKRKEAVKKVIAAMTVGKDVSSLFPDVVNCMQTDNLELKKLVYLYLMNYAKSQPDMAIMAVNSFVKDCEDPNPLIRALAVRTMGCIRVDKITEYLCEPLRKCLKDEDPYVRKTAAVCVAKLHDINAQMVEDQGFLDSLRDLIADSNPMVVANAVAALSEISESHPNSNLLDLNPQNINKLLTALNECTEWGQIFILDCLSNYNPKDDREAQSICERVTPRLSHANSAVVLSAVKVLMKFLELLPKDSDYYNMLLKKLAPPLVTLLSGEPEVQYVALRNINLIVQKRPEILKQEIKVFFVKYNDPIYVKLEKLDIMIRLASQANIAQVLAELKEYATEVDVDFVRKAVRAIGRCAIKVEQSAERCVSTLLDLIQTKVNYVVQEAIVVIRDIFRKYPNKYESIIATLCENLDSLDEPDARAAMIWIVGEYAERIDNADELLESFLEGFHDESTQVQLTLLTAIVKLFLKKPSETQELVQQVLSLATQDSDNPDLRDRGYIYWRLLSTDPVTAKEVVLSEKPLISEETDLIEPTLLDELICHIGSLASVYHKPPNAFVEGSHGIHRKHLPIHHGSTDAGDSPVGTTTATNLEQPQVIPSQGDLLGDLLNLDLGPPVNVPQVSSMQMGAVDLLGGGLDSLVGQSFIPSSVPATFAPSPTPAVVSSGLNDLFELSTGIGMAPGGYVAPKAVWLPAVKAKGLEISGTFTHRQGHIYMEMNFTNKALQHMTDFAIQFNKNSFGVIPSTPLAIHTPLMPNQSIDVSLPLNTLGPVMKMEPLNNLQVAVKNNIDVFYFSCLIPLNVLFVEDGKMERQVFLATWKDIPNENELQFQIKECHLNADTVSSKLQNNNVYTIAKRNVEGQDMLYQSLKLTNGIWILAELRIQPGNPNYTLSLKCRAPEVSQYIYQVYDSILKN

[12] = cytosolic pH regulators acting via V-ATPase – S. cerevisiae, pHLuorin, HTS validation (AID 504600; in the data active = response above about 15%;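 note: plate controls were DMSO for no effect and reference compound for full effect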); conditions: V-ATPase proton transport, at 10 µM, stronger effect = higher value
[13] = test system: anti-desmoglein-3 scFv antibody binding to human DSG3; assay: blockers of pathogenic pemphigus antibody–desmoglein-3 binding – biochemical, validation compound set, bead-based, flow cytometry, pilot screen (AID 588368;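 active = binding below the plate cutoff, the plate median minus 3 SD, with a reading above zero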;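 note: signal is the median channel fluorescence of bead-bound GFP antibody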); conditions: Protein G beads, DSG3-Fc, scFv-GFP binding, at 10 µM, stronger effect = lower value
[14] = Nile Red efflux blockade in pump-expressing yeast – validation compound set, multiplex, phenotypic, pilot screen (AID 588506;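 active = efflux inhibition above 0.42, the validation set average plus 4 SD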;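 note: Nile Red retained in cells so higher fluorescence means more efflux inhibition; 0 = negative control wells and 1 = enniatin B 25 µM full block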); conditions: S. cerevisiae pump-expressing triplex, Nile Red efflux flow cytometry; at 10 µM; stronger effect = higher value; the pumps come from Candida albicans
[15] = biological target: ATP-binding cassette sub-family B member 6 (Homo sapiens) (UniProt Q9NP58); assay: blockers of ABCB6-driven porphyrin uptake – K562-ABCB6 cells, flow cytometry, validation set, pilot screen (AID 588550;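 active = inhibition above the screen-wide mean plus 3 SD, about 51%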;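 note: 0% = DMSO wells and 100% = benzethonium chloride 70 µM positive control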); conditions: K562-ABCB6 porphyrin accumulation, 1 h, at 10 µM, stronger effect = higher value
Sequence of ATP-binding cassette sub-family B member 6 (Homo sapiens) (Q9NP58 whole entry, looked up): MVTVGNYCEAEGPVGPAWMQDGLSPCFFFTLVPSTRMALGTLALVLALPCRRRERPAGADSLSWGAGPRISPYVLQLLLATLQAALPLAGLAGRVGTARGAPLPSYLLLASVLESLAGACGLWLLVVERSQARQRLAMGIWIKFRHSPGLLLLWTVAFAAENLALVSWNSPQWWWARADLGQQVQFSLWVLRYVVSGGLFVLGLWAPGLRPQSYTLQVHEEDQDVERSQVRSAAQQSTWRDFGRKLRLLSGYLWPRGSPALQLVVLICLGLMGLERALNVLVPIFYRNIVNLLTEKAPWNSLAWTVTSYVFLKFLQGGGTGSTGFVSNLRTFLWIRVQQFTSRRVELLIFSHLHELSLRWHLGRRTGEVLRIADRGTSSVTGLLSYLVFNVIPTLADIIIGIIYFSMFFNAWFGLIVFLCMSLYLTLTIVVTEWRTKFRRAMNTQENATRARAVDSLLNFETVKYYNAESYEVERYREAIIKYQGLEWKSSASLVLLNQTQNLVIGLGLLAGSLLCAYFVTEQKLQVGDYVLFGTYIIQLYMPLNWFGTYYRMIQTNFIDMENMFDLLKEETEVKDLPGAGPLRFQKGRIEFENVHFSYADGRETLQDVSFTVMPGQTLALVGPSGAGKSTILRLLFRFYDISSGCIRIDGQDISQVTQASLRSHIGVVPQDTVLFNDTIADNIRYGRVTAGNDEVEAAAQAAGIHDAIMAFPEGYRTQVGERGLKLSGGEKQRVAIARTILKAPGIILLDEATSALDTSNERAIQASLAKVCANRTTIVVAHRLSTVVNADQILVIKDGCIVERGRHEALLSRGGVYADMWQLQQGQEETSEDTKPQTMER

[16] = AML differentiation inducers, ER-HoxA9 marrow cells – cell-based, GFP/MAC1 double positive, flow cytometry, validation set, primary screen (AID 588685;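 active = differentiation response of at least 50%, scaled between solvent and reference control, from cells with both markers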;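 note: compound exposure lasts four days before antibody staining and flow analysis; 0% = DMSO wells and 100% = 5 µM fulvestrant positive control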); conditions: stronger effect = higher value, normalized: vehicle 0, fulvestrant 100

SMILES | percent of DMSO control GFP [1] | GFP response vs DMSO [2] | percent response of DMSO control [3] | GFP response vs DMSO [4] | GFP response, % of DMSO [5] | double positive events [6] | vesicle binding response [6] | inhibition [7] | superoxide response (% of plate) [8] | aptamer binding inhibition [9] | response [10] | inhibition [11] | response [12] | binding (% of control) [13] | efflux inhibition (fraction of control) [14] | inhibition [15] | differentiation response [16]
CC1(C)CC(=O)C2=C(C1)c1c(ccc3ccccc13)NC2c1ccco1 (stereo not drawn) | 98.8% (inactive) | 105% (inactive) | 93.9% (inactive) | 123% (inactive) | 99.5% (inactive) | 57% | 182% (inactive) | -8.62% (inactive) | 107% (inactive) | 6% (inactive) | 14.4% (inactive) | 13.8% (inactive) | 1.12% (inactive) | 104% (inactive) | -0.06 (inactive) | 3% (inactive) | 28% (inactive)
C=CCOc1ccc(C(=O)CC)cc1OC | 102% (inactive) | 105% (inactive) | 104% (inactive) | 106% (inactive) | 98.6% (inactive) | 60% | 174% (inactive) | 8.29% (inactive) | 103% (inactive) | 1% (inactive) | 2.91% (inactive) | -8.48% (inactive) | 9.51% (inactive) | 106% (inactive) | 0.03 (inactive) | -4% (inactive) | -6.03% (inactive)
c1ccc(Nc2cccc3c(Nc4ccccc4)cccc23)cc1 | 104% (inactive) | 107% (inactive) | 105% (inactive) | 88.7% (inactive) | 97.8% (inactive) | 62% | 284% (inactive) | -28.5% (inactive) | 98.3% (inactive) | 1% (inactive) | 6.03% (inactive) | 21.9% (inactive) | 0.51% (inactive) | 91.6% (inactive) | 0.18 (inactive) | -26% (inactive) | 14.9% (inactive)
COc1cccc(OCC(O)CO)c1 (stereo not drawn) | 97.6% (inactive) | 91.9% (inactive) | 107% (inactive) | 78.6% (inactive) | 91.6% (inactive) | 58.2% | 160% (inactive) | 0.94% (inactive) | 94.9% (inactive) | 4% (inactive) | 3.25% (inactive) | 11.4% (inactive) | -1.06% (inactive) | 99.9% (inactive) | -0.1 (inactive) | 1% (inactive) | -4% (inactive)
COc1cc(CO)ccc1OCc1nnnn1-c1ccc(C)cc1 | 102% (inactive) | 105% (inactive) | 102% (inactive) | 95.9% (inactive) | 101% (inactive) | 58.4% | 163% (inactive) | 2.93% (inactive) | 107% (inactive) | -1% (inactive) | 6.38% (inactive) | -5.08% (inactive) | 10.4% (inactive) | 97.3% (inactive) | 0.64 (active) | -8% (inactive) | -1.65% (inactive)
C1CCC(C(CC2CCCCN2)C2CCCCC2)CC1 (stereo not drawn) | 97.9% (inactive) | 107% (inactive) | 101% (inactive) | 130% (inactive) | 116% (inactive) | 62% | 170% (inactive) | -17.3% (inactive) | 119% (inactive) | -11% (inactive) | 26.4% (inactive) | -6.24% (inactive) | 2.51% (inactive) | 109% (inactive) | 0.12 (inactive) | -5% (inactive) | -5.97% (inactive)
COc1ccc(C(Cl)=C(c2ccc(OC)cc2)c2ccc(OC)cc2)cc1 | 102% (inactive) | 109% (inactive) | 91.9% (inactive) | 90.7% (inactive) | 98% (inactive) | 62.9% | 934% (inactive) | -8.75% (inactive) | 95.2% (inactive) | 4% (inactive) | 1.32% (inactive) | 18.5% (inactive) | -2.47% (inactive) | 95.8% (inactive) | 0.18 (inactive) | 7% (inactive) | 6.11% (inactive)
CC(=O)N/C(=C/c1ccc2c(c1)OCO2)C(=O)NCCO | 98.2% (inactive) | 106% (inactive) | 93.9% (inactive) | 111% (inactive) | 106% (inactive) | 61.5% | 3870% (inactive) | -5.89% (inactive) | 106% (inactive) | 0% (inactive) | 2.49% (inactive) | -4.62% (inactive) | 1.75% (inactive) | 97.4% (inactive) | -0.42 (inactive) | 2% (inactive) | -5.6% (inactive)
NC[C@H]1O[C@H](O[C@H]2[C@H](O)[C@@H](O[C@H]3O[C@H](CO)[C@@H](O)[C@H](N)[C@H]3O)[C@H](N)C[C@@H]2N)[C@H](N)C[C@@H]1O | 101% (inactive) | 102% (inactive) | 95.1% (inactive) | 109% (inactive) | 110% (inactive) | 63.2% | 273% (inactive) | 12.5% (inactive) | 110% (inactive) | 3% (inactive) | -5.14% (inactive) | -4.09% (inactive) | -21.1% (inactive) | 109% (inactive) | 0.04 (inactive) | 2% (inactive) | -7.94% (inactive)

From PubChem BioAssay
